A number with no mark means an inactive call. How the calls were made is not given here. Where a SMILES comes first, the peptide text is derived from it. The star is where a group is joined. Cbz = O=C(OCc1ccccc1)*

This experiment concerns Aerobactin synthetase IucA (Klebsiella pneumoniae, hypervirulent). The experiment in a line: biochemical IucA inhibition screen of LOPAC library by absorbance (AID 1346212).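 Further: 100% = no compound wells and 0% = no enzyme wells.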 The note with it: IucA enzyme assay, absorbance (OD) readout; stronger effect = lower value;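 tested at 8 µM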.
Regarding `COc1ccccc1N1CCN(CC(O)COc2cccc3ccccc23)CC1` (centres undefined), the remaining activity was 96.1%.

On to `CCN1/C(=C/C(C)=O)Sc2ccc(OC)cc21`, for which the remaining activity is 123%.

Turning to `CN1CCCC1c1cccnc1` (centres undefined), the remaining activity was 115%. As for `O=C(O)CN(CCOCCOCCN(CC(=O)O)CC(=O)O)CC(=O)O`, the figure is 88.2%; as for `Oc1ccc(Cn2cc[nH]c2=S)cc1`, 102%. With `O=[N+]([O-])c1ccc(-c2nc(-c3ccc(F)cc3)c(-c3ccncc3)[nH]2)cc1`, the remaining activity is 95.7%. As for `CC(C)C[C@H](NP(=O)(O)O[C@@H]1O[C@@H](C)[C@H](O)[C@@H](O)[C@H]1O)C(=O)N[C@@H](Cc1c[nH]c2ccccc12)C(=O)O`, the figure is 89.8%; as for `CC(C)C[C@H](NC(=O)[C@@H](O)[C@H](N)Cc1ccccc1)C(=O)O`, 108%; as for `CN1CCc2cc(Cl)c(O)cc2[C@@H](c2ccccc2)C1`, 102%. As for `O=C(O)CCC/C=C\C[C@@H]1[C@@H](/C=C/[C@H](O)C2Cc3ccccc3C2)[C@@H](F)C[C@@H]1O`, the figure is 97.7%. As for `Nc1nc2ccc(Cl)cc2c2nc(-c3ccco3)nn12`, the remaining activity is 104%. As for `CC(C)[C@H](NC(=O)OCc1ccccc1)C(=O)N[C@H](C=O)Cc1ccccc1` (Cbz-Val-Phe-aldehyde), the remaining activity is 106%.

Turning to `O=c1c2ccccc2[nH]c(=S)n1CCN1CCC(=C(c2ccc(F)cc2)c2ccc(F)cc2)CC1`, the remaining activity is 119%. For `COc1cccc(OC)c1OCCNCC1COc2ccccc2O1` (centres undefined), the remaining activity is 105%. As for `C=CC[C@H](N)C(=O)O`, the figure is 95.7%; as for `CNc1cc(NS(=O)(=O)c2ccc(N)cc2)nc(NC)n1`, 104%. `O=C(O)/C=C/c1cnc[nH]1`: the remaining activity is 101%. As for `C=C[C@H]1CN2CC[C@H]1C[C@H]2[C@H](O)c1ccnc2ccc(OC)cc12`, the figure is 110%; as for `CNCC[C@H](Oc1ccc(C(F)(F)F)cc1)c1ccccc1`, 93.6%. As for `Cn1c(=O)c2[nH]c(-c3ccccc3)nc2n(C)c1=O`, the figure is 124%.

`COc1cc2nc(N3CCN(C(=O)OCc4ccccc4)[C@H](C(=O)NC(C)(C)C)C3)nc(N)c2cc1OC`: the remaining activity was 91.6%. `C(=C\c1ccccc1)/CN1CCN(C(c2ccccc2)c2ccccc2)CC1`: the remaining activity is 113%. Consider `COc1ccccc1N1CCN(CCCCN2C(=O)c3ccccc3C2=O)CC1`, for which the remaining activity was 113%. As for `Nc1nnc(-c2cccc(Cl)c2Cl)c(N)n1`, the figure is 114%; as for `O=c1[nH]c2cc(Cl)ccc2c(O)c1-c1cccc(Oc2ccccc2)c1`, 120%; as for `Cn1ccnc1`, 101%.

In the case of `COC(=O)C1=C(C)NC(C)=C(C(=O)OC(C)(C)CN(C)CCC(c2ccccc2)c2ccccc2)C1c1cccc([N+](=O)[O-])c1` (centres undefined), the remaining activity was 109%. As for `CN(C)c1ccc(/C=C2\C(=O)Nc3ccccc32)cc1`, the figure is 95.7%. As for `C#CCN1C(C)=C(C(=O)OC)C(c2cccc([N+](=O)[O-])c2)C(C(=O)OCC)=C1C` (centres undefined), the figure is 112%; as for `Cn1cnc2c(NCc3ccccc3)nc(NCCO)nc21`, 119%; as for `Nc1ncnc2c1nc(Br)n2C1OC2COP(=O)(O)O[C@@H]2C1O` (some centres undefined), 113%. As for `Oc1cc(O)cc(/C=C/c2ccc(O)c(O)c2)c1`, the remaining activity was 125%. Take `Nc1ccc(N2C(=O)c3ccccc3C2=O)c(Cl)c1`: the remaining activity is 105%. In the case of `N[C@@H](COP(=O)(O)O)C(=O)O`, the remaining activity was 124%. Regarding `CC[N+](C)(C)Cc1ccccc1Br`, the remaining activity was 108%. As for `COc1nc(C)nc(Cl)c1NC1=NCCN1`, the figure is 119%. As for `NC(N)=NCc1cccc(I)c1`, the figure is 118%.

As for `O=C(NCCO)c1ccc2c(c1)nc(Nc1cccc(Cl)c1)c1ccncc12`, the remaining activity was 90%. As for `CN1CCN(CC/C=C2/c3ccccc3Sc3ccc(S(=O)(=O)N(C)C)cc32)CC1`, the figure is 99.4%.

Values taken from PubChem BioAssay.
